Compounds without any hit were thinned out: in the full panel of roughly 83,000, 20% have a hit.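 Treatment: one concentration, 48 hours, 96-well format. Scoring: percent growth, with anything below 10 considered active.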 Unmarked numbers belong to inactive results. Activity calls are given as the source filed them.
Experiments:
Assay in all cases: NCI-60 one-dose screen, 48 h (100 = growth as untreated, 0 = no growth, -100 = all killed)
Settings in all cases: 10 µM unless noted
DU-145 prostate = test system: DU-145 prostate
K-562 leukemia = test system: K-562 leukemia
MALME-3M melanoma = test system: MALME-3M melanoma
MDA-MB-231 breast = test system: MDA-MB-231 breast
RXF 393 renal = test system: RXF 393 renal
SF-268 CNS = test system: SF-268 CNS
SF-295 CNS = test system: SF-295 CNS
SF-539 CNS = test system: SF-539 CNS
UACC-257 melanoma = test system: UACC-257 melanoma
M14 melanoma = test system: M14 melanoma

Compound	growth (DU-145 prostate)	growth (K-562 leukemia)	growth (MALME-3M melanoma)	growth (MDA-MB-231 breast)	growth (RXF 393 renal)	growth (SF-268 CNS)	growth (SF-295 CNS)	growth (SF-539 CNS)	growth (UACC-257 melanoma)	growth (M14 melanoma)
COc1ccc2nc(-c3ccc(Cl)cc3)cc(-c3nnc(SCC(=O)Nc4ccc(/C(C)=N\O)cc4)o3)c2c1	25.9%	15.9%	15.1%	39.7%	39.7%	33.1%	43%	68.4%	44.4%	30.3%
N#Cc1c(-c2ccc(F)cc2)nc(N/N=C/c2cccc(O)c2)nc1N1CCOCC1	65.9%	67.5%	100%	96.8%	53.9%	88.3%	98.9%	78.4%	88.8%	85.6%
CCOC(=O)c1c(C)nc2c(c1N)/C(=C/c1ccc[nH]1)C(=O)N2Cc1ccc(C(F)(F)F)cc1	79.1%	63.4%	62.1%	18.3%	48.6%	55.5%	29.4%	40.4%	77.6%	69.8%
CCOCc1cc(C(C)(C)C)ccc1O	110%	101%	104%	105%	109%	105%	105%	103%	89.3%	104%
COc1cc2nc3c(=O)n(CCN(C)C)cnn3c(=O)c2cc1OC	108%	125%	99.4%	116%	108%	101%	99.5%	97.7%	107%	95.5%
O=CN1N=C(c2ccc(F)cc2)CC1c1cccc(Nc2ccnc3cc(C(F)(F)F)ccc23)c1 (stereo not given)	70.9%	22.7%	67.9%	72.5%	71.2%	51.9%	44.2%	77.5%	48.6%	70%
c1ccc2c3c([nH]c2c1)C(c1ccc(C2NCCc4c2[nH]c2ccccc42)cc1)NCC3 (stereo not given)	-35.1% (active)	-57.6% (active)	-50.3% (active)	-56.2% (active)	33.9%	-29.2% (active)	-72.2% (active)	-15.5% (active)	-41.7% (active)	-84.9% (active)
COc1cc(N=Nc2cc(S(=O)(=O)O)cc3cc(S(=O)(=O)O)cc(O)c23)c(C)cc1N=Nc1c(S(=O)(=O)O)cc2cc(Nc3ccccc3)ccc2c1O	103%	84.6%	93.8%	107%	129%	98.2%	109%	103%	111%	102%
COCCOCCOCc1n(Cc2ccc3ccccc3n2)c2ccccc2[n+]1Cc1ccc2ccccc2n1	35.4%	19.1%	5.23% (active)	17.9%	66.9%	22.7%	52.3%	26.7%	-5.39% (active)	26%
COc1ccc2nc(-c3ccc(OC)c(OC)c3)cc(-c3nnc(SCC(=O)Nc4ccc(C(C)=O)cc4)o3)c2c1	108%	99.2%	109%	99.5%	102%	104%	100%	96%	101%	105%
CS(=O)(=O)O[C@@H]1C(=O)N(c2cc3c4ccccc4ccc3c3ccccc23)[C@H]1c1ccc(F)cn1	11.5%	10.3%	74.2%	50.1%	18.6%	43.4%	9.48% (active)	15.7%	41.7%	30.2%
CCC1S/C(=N\N=C(/C)c2ccc[nH]2)N(c2ccccc2)C1=O (stereo not given)	122%	72.8%	85.5%	100%	91.4%	109%	120%	119%	104%	115%
COc1cc(NC(=O)COc2cc(C)nc3ccc(OC)cc23)cc(OC)c1	97.8%	79.1%	82.8%	80%	94.2%	94.5%	96.8%	76.1%	82%	94.8%
COc1ccc(-c2[nH]c3ccccc3c2C=C(C#N)C#N)cc1	-10.1% (active)	-5.54% (active)	87.4%	17.6%	3.79% (active)	25.1%	-50.4% (active)	-26.8% (active)	54.2%	1.05% (active)
CN(CCC#N)C(=O)Nc1ccccc1	115%	96.2%	100%	116%	114%	106%	109%	105%	94.1%	109%
COc1cc(F)c(-c2nc3c(C)cccc3n2Cc2c(F)cccc2F)c(F)c1	108%	76.2%	79.5%	89.2%	97.8%	84.3%	79.9%	101%	76.2%	86.3%
O=CN1N=C(c2ccc(Cl)cc2)CC1c1cccc(Nc2ccnc3cc(C(F)(F)F)ccc23)c1 (stereo not given)	70.1%	24.9%	77.5%	80.7%	71.4%	58.9%	51.4%	78.7%	52.1%	74%
C=C1C(=O)O[C@H]2[C@H]1CC/C(COC(=O)CCCCCCCC(=O)OC/C1=C/CC[C@@]3(C)O[C@H]3[C@H]3OC(=O)C(=C)[C@@H]3CC1)=C\CC[C@@]1(C)O[C@@H]21	27.8%	3.32% (active)	-19.7% (active)	-10.3% (active)	-70.6% (active)	30.9%	86.7%	-1.74% (active)	58.2%	8.2% (active)
COCCOC(=O)COc1ccc(OC)cc1	103%	104%	97%	98.1%	104%	102%	99.5%	104%	96.3%	105%
NC(=N\N=C\c1ccccc1O)/C(N)=N/N=C/c1ccccc1O	80.1%	71.1%	79%	83.6%	106%	78.8%	77.7%	81.3%	84.3%	79%
COc1cc2c(cc1OC)C(Sc1ccc(Cl)cc1)c1c(nc(N)c(C#N)c1N)O2 (stereo not given)	5.73% (active)	0.964% (active)	-28.6% (active)	-20.1% (active)	-65.4% (active)	35.7%	43.8%	-21.9% (active)	22.5%	-21.2% (active)
Nc1n[nH]c2cccc(C#Cc3cccc(NC(=O)c4cc(N5CCOCC5)cc(C(F)(F)F)c4)c3)c12	64.6%	4.32% (active)	-18.1% (active)	30%	38.7%	55.8%	69.1%	24.6%	45.1%	19.2%
CC(=O)Nc1nc2c(c(N)c1C#N)C(c1cccc(Cl)c1)C1=C(CCCC1=O)N2c1sc2c(c1C#N)CCCC2 (stereo not given)	72.5%	29.8%	83.3%	67.1%	16.2%	66.3%	44%	65%	54.4%	52.2%
CCCCOc1nc2ccc(C)cc2cc1/C=C/C(=O)/C=C/c1ccc2c(c1)OCO2	82.8%	69.1%	106%	92.8%	108%	75.4%	105%	109%	73.3%	52.4%

Source: PubChem BioAssay (NCI)
